Source: PubChem BioAssay AID1159580 (chemical genetic matrix, 2015)
Where “and” joins values, the source holds several entries; their conditions need not be identical. Equal values may be shown once. In all, about 5,500 compounds went through this assay and about 2,000 (36%) were called active. Inconclusive results (about 18%) are left out. Rule as the data show it: active = normalized growth mostly below about 0.91 (no sharp cut-off); inconclusive = no clear call, values can overlap the other calls; inactive = mostly above about 0.92. The list shows a part of the results.

Assay: chemical genetic growth profiling, strain panel (AID 1159580);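 also: tested at 20 µM; growth read once vehicle control cultures reached saturation at 30 °C; 1 = growth at the plate median or of vehicle wells; lower values mean less growth of the strain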
Details: S. cerevisiae deletion strains, growth OD

Measured: normalized growth

CCCC(C(=O)OCCN(CC)CC)(c1ccccc1)c1ccccc1
active: locus YDR137W, strain rgp1, active compounds read low 1.18 [resistant]
inactive: locus YAL013W, strain DEP1, active compounds read low 0.991 | locus YAL021C, strain ccr4, active compounds read low 0.981 | locus YAL026C, strain drs2, active compounds read low 1.01 | locus YAL030W, strain snc1, active compounds read low 0.985 | locus YAL040C, strain CLN3, active compounds read low 1.03 | locus YBR009C, strain hhf1, active compounds read low 1 | locus YBR021W, strain FUR4, active compounds read low 0.92 | locus YBR023C, strain chs3, active compounds read low 1 | locus YBR171W, strain sec66, active compounds read low 0.998 | locus YBR229C, strain ROT2, active compounds read low 1.01 | locus YBR231C, strain swc5, active compounds read low 0.992 | locus YBR279W, strain paf1, active compounds read low 0.995 | locus YCL011C, strain gbp2, active compounds read low 1.01 | locus YCL016C, strain dcc1, active compounds read low 0.995 | locus YCL029C, strain bik1, active compounds read low 1 | locus YCL061C, strain MRC1 (second series), active compounds read low 0.993 | locus YCL069W, strain vba3, active compounds read low 1.01 | locus YCR088W, strain abp1, active compounds read low 1 | locus YDL005C, strain med2, active compounds read low 1 | locus YDL035C, strain GPR1, active compounds read low 0.99 | locus YDL040C, strain nat1, active compounds read low 1.01 | locus YDL074C, strain BRE1, active compounds read low 0.997 | locus YDL101C, strain DUN1, active compounds read low 1 | locus YDL134C, strain PPH21, active compounds read low 0.979 | locus YDL185W, strain tfp1, active compounds read low 0.994 | locus YDL192W, strain arf1, active compounds read low 0.994 | locus YDR001C, strain nth1, active compounds read low 1.01 | locus YDR069C, strain doa4, active compounds read low 0.99 | locus YDR101C, strain arx1, active compounds read low 0.986 | locus YDR150W, strain NUM1, active compounds read low 1 | locus YDR159W, strain sac3, active compounds read low 1 | locus YDR162C, strain NBP2, active compounds read low 0.997 | locus YDR195W, strain ref2 0.909 | locus YDR297W, strain sur2, active compounds read low 1 | locus YDR318W, strain mcm21, active compounds read low 0.993 | locus YDR334W, strain swr1, active compounds read low 1.03 | locus YDR335W, strain msn5, active compounds read low 1 | locus YDR363W, strain ESC2, active compounds read low 1 | locus YDR388W, active compounds read low 0.982 | locus YDR392W, strain spt3, active compounds read low 0.962 | locus YDR502C, strain sam2, active compounds read low 0.995 | locus YEL003W, strain gim4, active compounds read low 0.999 | locus YEL037C, strain rad23, active compounds read low 1 | locus YEL061C, strain CIN8 (second series), active compounds read low 1.01 | locus YEL061C, strain CIN8, active compounds read low 1 | locus YER002W, strain NOP16, active compounds read low 1.02 | locus YER015W, strain faa2, active compounds read low 1.01 | locus YER016W, strain bim1, active compounds read low 0.987 | locus YER110C, active compounds read low 0.999 | locus YER111C, strain swi4, active compounds read low 1 | locus YER155C, strain BEM2 (second series), active compounds read low 0.946 | locus YER155C, strain BEM2, active compounds read low 1.01 | locus YER167W, strain BCK2, active compounds read low 0.994 | locus YFR010W, strain ubp6, active compounds read low 0.994 | locus YGL078C, strain dbp3, active compounds read low 1.01 | locus YGL086W, strain mad1, active compounds read low 0.988 | locus YGL167C, strain pmr1, active compounds read low 0.999 | locus YGL173C, strain kem1, active compounds read low 0.99 | locus YGL227W, strain vid30, active compounds read low 1.01 | locus YGL240W, strain doc1, active compounds read low 0.99 | locus YGL248W, strain PDE1, active compounds read low 1.02 | locus YGL253W, strain hxk2, active compounds read low 1.01 | locus YGR078C, strain PAC10, active compounds read low 0.992 | locus YGR135W, strain pre9, active compounds read low 0.958 | locus YGR229C, strain SMI1, active compounds read low 0.976 | locus YGR252W, strain gcn5, active compounds read low 0.877 | locus YHR013C, strain ard1, active compounds read low 0.975 | locus YHR027C, strain rpn1, active compounds read low 1 | locus YHR030C, strain SLT2, active compounds read low 1 and 0.999 | locus YHR079C, strain IRE1 (second series), active compounds read low 1.01 | locus YHR079C, strain IRE1, active compounds read low 0.987 | locus YHR094C, strain hxt1, active compounds read low 0.987 | locus YHR129C, strain ARP1, active compounds read low 1.01 | locus YHR142W, strain chs7, active compounds read low 1 | locus YHR200W, strain rpn10, active compounds read low 0.993 | locus YIL066C, strain RNR3, active compounds read low 0.987 | locus YIL073C, strain SPO22, active compounds read low 1.01 | locus YIL125W, strain kgd1, active compounds read low 0.996 | locus YIR030C, strain dcg1, active compounds read low 0.989 | locus YJL092W, strain hpr5, active compounds read low 1 | locus YJL095W, strain BCK1 (second series), active compounds read low 0.994 | locus YJL095W, strain BCK1, active compounds read low 0.996 and 0.988 | locus YJL115W, strain asf1, active compounds read low 0.979 | locus YJL129C, strain trk1, active compounds read low 1.01 | locus YJL134W, strain LCB3, active compounds read low 1.01 | locus YJL154C, strain vps35, active compounds read low 1.01 | locus YJL164C, strain tpk1, active compounds read low 1 | locus YJL166W, strain qcr8, active compounds read low 0.997 | locus YJL168C, strain set2, active compounds read low 0.992 | locus YJL187C, strain SWE1 (second series), active compounds read low 1.01 | locus YJL187C, strain SWE1, active compounds read low 0.993 | locus YJR043C, strain POL32, active compounds read low 1 | locus YJR066W, strain TOR1, active compounds read low 0.954
